# Laboratory results: paper PMC5540273 (PLoS ONE, 2017)
# What was measured:
# Settings in all cases: concentration: 1 μM, replicates: in singlicate; n = 1
# NDR1 = test system: T1, NDR1
# T1 construct: gene STK38
# NDR2 = test system: NDR2
# NEK10 = test system: NEK10
# NEK11 = test system: NEK11
# NEK1 = test system: NEK1
# NEK2 = test system: NEK2
# NEK3 = test system: NEK3
# NEK4 = test system: NEK4
# NEK5 = test system: NEK5
# NEK6 = test system: NEK6
# NEK7 = test system: NEK7
# NEK9 = test system: NEK9
# NIK = test system: T2, NIK
# T2 construct: gene MAP3K14
# NIM1 = test system: T3, NIM1
# T3 construct: gene MGC42105
# NLK = test system: NLK
# OSR1 = test system: T4, OSR1
# T4 construct: gene OXSR1
# PAK1 = test system: PAK1
# PAK2 = test system: PAK2
# PAK3 = test system: PAK3
# PAK4 = test system: PAK4
# 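Note: KINOMEscan kinase panel screen.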
SMILES,%Inh (NDR1) [%],%Inh (NDR2) [%],%Inh (NEK10) [%],%Inh (NEK11) [%],%Inh (NEK1) [%],%Inh (NEK2) [%],%Inh (NEK3) [%],%Inh (NEK4) [%],%Inh (NEK5) [%],%Inh (NEK6) [%],%Inh (NEK7) [%],%Inh (NEK9) [%],%Inh (NIK) [%],%Inh (NIM1) [%],%Inh (NLK) [%],%Inh (OSR1) [%],%Inh (PAK1) [%],%Inh (PAK2) [%],%Inh (PAK3) [%],%Inh (PAK4) [%]
O=C(Nc1n[nH]c2nc(-c3nccs3)c(Br)cc12)C1CCCC1 [SB-742609],0,0,15,0,0,0,14,38,0,0,5,0,33,0,31,7,16,21,17,0
CS(=O)(=O)c1ccc(-c2c(-c3ncn[nH]3)sc(N3CCOCC3)c2C#N)cc1,18,0,36,0,4,0,40,0,7,31,0,0,0,21,0,0,2,10,6,5
CCn1c(-c2cccnc2O)nc2cnccc21 [SB-736715],0,0,0,0,0,0,21,0,0,0,0,0,27,0,0,0,0,0,0,32
CC(C)(C)c1ccc(C(=O)Nc2cn3cc(Cl)ccc3n2)cc1,99.7,0,4,0,0,0,21,0,0,0,0,0,0,0,0,0,0,14,0,0
O=C(Nc1ccc2c(c1)OCO2)NC1CCN(c2ccnc(Nc3ccc(F)cc3)n2)C1 (stereo not drawn) [GSK1379724],0,0,11,0,0,0,17,20,25,0,0,0,0,46,12,0,18,37,0,0
COc1ccc(C2=C(Nc3cccc(C(=O)O)c3)C(=O)NC2=O)cc1 [SB-390765],2,13,2,30,0,10,31,23,0,13,28,2,10,45,1,22,0,27,0,0
COc1ccccc1-c1ccc2c(NC(=O)C3CC3)n[nH]c2n1 [SB-711239],8,0,11,33,0,22,0,6,0,4,6,5,0,19,15,64,5,0,7,12
Cl.c1ccc(-c2n[nH]cc2-c2ccnc(-c3ccc(CN4CCOCC4)cc3)c2)nc1 [GW776245],14,31,0,0,0,21,14,0,6,22,0,0,0,0,0,0,6,14,10,16
COc1ccc(Nc2nccc(NCCNC(=O)Nc3ccccc3F)n2)cc1 [GSK1379901],26,0,13,0,0,0,19,0,3,0,0,0,9,9,7,8,0,0,0,0
CC(=O)Nc1nc2cnc(Nc3cc(NC(=O)c4cccc(CCC#N)c4)ccc3C)nc2s1,0,22,13,0,0,2,7,0,0,14,6,0,0,0,0,0,0,0,7,5
Cc1cccc(-c2nc(Nc3ccncc3)c3ccccc3n2)n1 [GW855857],8,6,0,0,0,0,30,0,10,21,0,0,0,0,47,0,0,0,0,0
Cc1cc(-c2ccc3c(c2)CC[C@@H](N[C@@H](C)c2ccccc2)C3)cnc1N.Cl [GW412617],0,0,63,20,0,3,0,16,0,14,9,0,77,22,0,8,0,16,0,36
Cc1nnc(-c2ccc3occ(-c4ccc(S(C)=O)cc4)c3c2)[nH]1 (stereo not drawn),1,0,0,0,0,11,11,0,1,8,22,25,0,0,17,6,28,36,17,8
COC(=O)c1c(-c2ccccc2)c2cc(C(=O)O)ccc2c(=O)n1Cc1ccccc1,2,0,9,0,22,0,31,0,0,0,0,0,0,0,0,0,14,22,0,0
Cc1c(O)cccc1Nc1ccnc2ccc(C(F)(F)F)cc12.Cl [GW466413],0,0,16,0,0,0,0,0,0,0,0,0,22,17,0,0,0,0,1,0
Clc1cc(Cl)cc(Nc2ccnc(Nc3cc(Cl)cc(Cl)c3)n2)c1 [GSK175726],21,11,4,8,1,4,16,0,23,0,0,7,0,0,17,0,12,0,0,6
O=C(Nc1n[nH]c2cc(-c3cccc(F)c3F)ccc12)C1CC1 [SB-733894],5,0,0,0,0,5,39,3,0,0,7,0,0,0,72,0,3,41,2,12
Cl.O=C(Nc1cccc(-c2nn3ncccc3c2-c2ccnc(Nc3cccnc3)n2)c1)c1c(F)cccc1F [GSK312879],0,0,7,0,0,14,0,23,0,0,7,0,24,11,15,23,15,19,9,0
O=C1NC(=O)C(N2CCc3ccccc32)=C1c1ccccc1Cl [SB-373598],12,0,18,0,0,1,7,15,9,0,0,13,0,16,2,63,10,10,100,0
Cl.NC(=O)c1cccc(Nc2nccc(Nc3ccc(Oc4cccc(Cl)c4)c(Cl)c3)n2)c1 [GW659008],0,0,0,0,0,0,0,1,32,0,16,3,27,29,21,8,9,9,33,0
Cc1cccc(-c2nc(Nc3ccc4[nH]ncc4c3)c3ccccc3n2)n1 [GW857175],26,5,54,7,0,4,18,27,8,3,5,0,11,30,1,25,0,2,0,6
